# In all, about 48,000 compounds went through this assay and about 13,000 (27%) showed an effect of 50% or more. The list shows a part of the results.
# Tested on: Wolbachia pipientis
# Assay: Anti-Wolbachia Cell-Based Screen
# Format: functional
# Design: scale not given: in the data most compounds retested in dose-response had high values
# Conditions: 5 µM
row,Compound,Percent Effect
1,Cl.Cl.Cl.O[C@@H]1C[C@@](CNCc2ccccn2)(COc2cccnc2)C[C@@H]1O,-17.47%
2,O=C(c1cnccn1)N1CCc2ncnc(C3CCOC3)c2CC1 (configuration not stated),-0.4646%
3,Cc1ccc(C2CSCCN2CCS(C)(=O)=O)cc1 (configuration not stated),-9.324%
4,CSc1ccccc1CN1CCCn2nc(CNC(=O)N(C)C)cc2C1,2.043%
5,O=S(=O)(c1cccnc1)N1CCN(CC(O)c2ccccc2)CC1 (configuration not stated),2.359%
6,COc1ccc2cc(C(=O)N3CCCCC3Cn3cccn3)[nH]c2c1 (configuration not stated),-2.712%
7,COc1ccc(CNC(Cn2cncn2)c2ccccc2)cc1O (configuration not stated),-2.426%
8,CC(NC(=O)CCCOc1ccccc1)c1nnc2n1CCCCC2 (configuration not stated),-1.101%
9,Cc1ccc2cccc(C(=O)NCC3CCN(C(C)C)C3)c2n1 (configuration not stated),-2.471%
10,CN(Cc1nccn1CC(F)(F)F)C(=O)c1ccc2c(c1)OCO2,110.7%
11,Cn1nc(Cn2cccn2)c2c1CN(Cc1ccoc1)C2.O=C(O)C(F)(F)F,-5.298%
12,Cc1cc(N2CCC(NC(=O)CCC3CCCO3)CC2)nc(C)n1 (configuration not stated),7.946%
13,Cc1cnn(CC2CCCCN2C(=O)c2ccccc2-n2cccn2)c1 (configuration not stated),109.2%
14,CC(=O)N1CCO[C@@H]2CN(C(=O)c3ccc4ncccc4c3)CC[C@@H]2C1.O=C(O)C(F)(F)F,-0.4432%
15,CCc1noc(CN(C)Cc2cc(Br)ccc2OC)n1,4.438%
16,CC(C)CN1CCCC1c1ccc(C(=O)Nc2cc[nH]n2)s1 (configuration not stated),6.388%
17,Cc1nnc(NCc2ccccc2Cl)c(C#N)c1C,4.284%
18,CC(C(=O)N1CCc2sccc2C1)N1CCCN(C2CC2)CC1 (configuration not stated),6.579%
19,Cc1ccc(CNC2CCc3nc(C(C)C)nn3C2)o1 (configuration not stated),110.7%
20,O=C(NC1CC1)c1cc2c(nc1O)CC(c1cccs1)CC2=O (configuration not stated),2.644%
21,CC(=O)c1sc2nc3c(c(C(F)(F)F)c2c1N)CN(C(C)=O)CC3,-4.263%
22,COCCNC(=O)[C@@H](C)[C@@H]1CCc2c(C)cc(OCC(=O)O)c(C)c2C1,-3.996%
23,CC(C)c1cc(N2CCC(N)CC2)n2nccc2n1,-3.508%
24,COCCSc1ccc(-n2cccn2)nn1,0.3938%
25,O=C1Nc2ccccc2/C1=C1\CCCCN1,114.3%

row,Compound,Percent Effect
1,Cc1cc(C(=O)N2CCCC(c3nccn3Cc3ccncc3)C2)no1 (configuration not stated),10.63%
2,CCNC(=O)CNC(=O)Nc1c(F)cc(F)cc1-c1ccccc1,120.1%
3,CNC(=O)CN(C)S(=O)(=O)c1c(Br)cc2[nH]c(=O)oc2c1Cl,-6.435%
4,CCn1cc(CN2CCCC3(CCC(=O)N(CCC(C)C)C3)C2)cn1 (configuration not stated),-5.478%
5,O=C(NCc1cnc2n1CCN(Cc1nccs1)CC2)C1CCC1.O=C(O)C(F)(F)F,95.25%
6,C[C@@H]1CN(C(=O)CCc2nncn2C)C[C@@]1(O)C1CCC1,-1.808%
7,COc1ccc(CCC(=O)NCCC2CCCO2)cc1Br (configuration not stated),4.709%
8,CN1C(=O)CC(C(=O)O)C12CCN(Cc1cc(Cl)ccc1F)CC2 (configuration not stated),-0.96%
9,CCOc1ccc(C(=O)N2C[C@H]3CC[C@@H]2CN(C(=O)C2CCC2)C3)cc1,-22.33%
10,O=C(NCc1ccco1)[C@@]12CCO[C@@H]1CCN(Cc1ccccn1)C2.O=C(O)C(F)(F)F.O=C(O)C(F)(F)F,-8.079%
11,O=C(c1c2c(N3CCCC3)ncnc2n2ccccc12)N1CCOCC1,-6.579%
12,COc1cc(N2CCC3(CC2)CN(CCO)c2ccccc23)ncn1,112.4%
13,CSCCN1CCN(c2nc(N)ncc2C)CC1,-15.55%
14,Cl.O[C@@H]1CN(Cc2ccc(F)c(F)c2)CC[C@H]1NCc1ccccn1,84.03%
15,CCc1nc2c(c(NCc3cc(-c4cccnc4)no3)n1)CCNCC2,11.03%
16,CS(=O)(=O)N1CCC(Oc2ccc(C(=O)NCC3CCC3)cc2Cl)CC1,-2.678%
17,CC(CO)CSc1ncnc2[nH]ncc12 (configuration not stated),8.493%
18,CCc1c(C)nc2cc(C3CCN(CCc4ccccc4)C3)nn2c1O (configuration not stated),76.13%
19,Cc1cnn(CC2CCCN2CC(=O)N(C)Cc2ccsc2)c1 (configuration not stated),-8.163%
20,Cc1nn(C)cc1-c1ccnc(N(C)Cc2noc(C(C)C)n2)n1,1.029%
21,CC(O)CCN(C)S(=O)(=O)Cc1ccc(Br)cc1 (configuration not stated),-1.579%
22,CC(C)CC(CNC(=O)NCc1cc[nH]n1)N1CCOCC1 (configuration not stated),6.619%
23,CC(=O)Nc1ccc(CCC2(NC(=O)C3CC3)CCCCC2)cn1,53.79%
24,COc1ccccc1OC1CCN(C(=O)c2cccc(O)c2C)CC1,0.8848%
25,CC(C)CCn1nc2ccc(S(=O)(=O)N3CCOCC3)cn2c1=O,120.3%

row,Compound,Percent Effect
1,Cc1ccc(C(=O)N2CCCC(N)CC2)cc1N1CCNC1=O (configuration not stated),-4.611%
2,Cn1c(CN2CCOC(c3nc(C(C)(C)C)n[nH]3)C2)nnc1C1CC1 (configuration not stated),2.258%
3,c1ccc(-c2nnn3c2COC(CNCc2ccccn2)C3)cc1 (configuration not stated),-8.365%
4,CC(=O)NCCNC(=O)N(C)Cc1ccc2c(c1)OCCO2,1.28%
5,CCN(CCNCc1cccc(C#N)c1)C1CC1,-10.23%
6,O=C(NCC1COCCO1)c1csc(Cc2ccccc2)n1 (configuration not stated),-4.558%
7,Cc1nc(C2CCCN(C(=O)Cn3ccccc3=O)C2)no1 (configuration not stated),-7.453%
8,O=C(NCCO)c1coc(CN2CCN(c3ccccc3F)CC2)n1,7.764%
9,CN1Cc2ccccc2CC2(CCN(C(=O)N3CCOCC3)CC2)C1=O,102.4%
10,Cc1ccc(OCCN(C)Cc2ccc(S(=O)(=O)N(C)C)o2)cc1,101.9%
11,COc1c(CNCc2ccc(C(=O)N(C)C(C)C)cc2)c(C)nn1C,196.4%
12,COc1ccc(CCNC(=O)CN2CCOCS2(=O)=O)cc1,-7.481%
13,O=C(COCc1ccccc1)N1CCN(c2ccc(Cl)cn2)CC1,1.398%
14,Cc1nc(CN2C(=O)CC3(CCN(C(N)=O)CC3)c3ccccc32)cs1.O=C(O)C(F)(F)F,-9.244%
15,CC(C1CCN(Cc2c(Cl)ccc(O)c2Cl)CC1)N1CCN(C)CC1 (configuration not stated),2.442%
16,Cc1cc(C(=O)N2CCS(=O)(=O)CC2)c(C)o1,128.6%
17,CCC(CC)NC(=O)c1cccnc1-n1cccn1,10.93%
18,CN(C(=O)Cc1c[nH]c2ccccc12)C1CCN(c2ccccn2)CC1,-5.005%
19,COC(=O)c1ccc(NC(=O)[C@@H]2CCCN2C(=O)c2ccco2)s1,-1.409%
20,O=C(Nc1cc(-c2cccnc2)no1)C1CCC1,9.123%
21,COc1cc(N(C)CCC(O)c2ccccc2)ncn1 (configuration not stated),13.13%
22,COCCn1/c(=N\C(=O)CN(C)S(C)(=O)=O)sc2cc(Cl)ccc21,-11.47%
23,COc1ccccc1OC1CCN(C(=O)CCCN2CCOCC2)CC1,10.26%
24,CC(=O)Nc1ccc(CN(C)Cc2snnc2C)cc1,104.3%
25,CCN(CC(=O)NC(C)C)S(=O)(=O)N1CCCCC1C (configuration not stated),-3.982%

row,Compound,Percent Effect
1,COCC1CC2(CCN(C(=O)c3cccn3C)CC2)CN1C(C)C (configuration not stated),-8.006%
2,CC(CCc1ccccc1F)C(=O)NS(=O)(=O)N(C)C(C)C (configuration not stated),-0.5241%
3,O=C(O)C(F)(F)F.O=C(c1cscn1)N1CC[C@@H]2[C@@H]1CCN2CC1CCOC1 (some centres not stated),116.3%
4,Cc1nnc(NC(=O)CN2CCc3nn(C)c(=O)cc3C2)s1,86.83%
5,CCc1nc(CN2CCCC(N(C)CCn3cncn3)C2)no1 (configuration not stated),8.167%
6,CC(C)Cn1cnnc1C1CCCN1C(=O)OC(C)(C)C (configuration not stated),4.117%
7,O=C1O[C@@H]2CN(Cc3cccc(O)c3)C[C@@H]2N1CCCN1CCOCC1,15.85%
8,Cc1cc(C2CCCN(Cc3cccnc3)C2)n[nH]1 (configuration not stated),-3.647%
9,O=C(Cc1ccc2c(c1)CCO2)N1CCCC1c1noc(C2CC2)n1 (configuration not stated),96.74%
10,Cc1cncc(C2CCCN2CCO)n1 (configuration not stated),153.6%
11,CS(=O)(=O)N1CCOCC12CCN(Cc1ccc(F)cc1)CC2.O=C(O)C(F)(F)F,90.38%
12,Cc1ccc(CN2CC[C@@H](NS(C)(=O)=O)[C@@H]2Cc2ccncc2)o1.O=C(O)C(F)(F)F.O=C(O)C(F)(F)F,0.02145%
13,Cc1nn(C)c(C)c1-c1cnc(CC2CCNCC2)cn1,154.2%
14,O=C(CN1CC(c2nc(Cc3ccccc3)no2)C1)NCC1CCCO1.O=C(O)C(=O)O (configuration not stated),1.544%
15,O=C(NCC1CC(=O)N(CCc2ccccc2)C1)c1ccc[nH]1 (configuration not stated),-4.58%
16,Cc1cc(=O)n2nc(Oc3cccc(C(N)=O)c3)sc2n1,92.57%
17,COc1ccc(OC)c(C2CCN(Cc3nc(C)n4ccccc34)C2)c1 (configuration not stated),11.21%
18,O=C(Cc1ccncc1)N1CCC2(CC1)CC(c1ccccc1)CO2.O=C(O)C(F)(F)F (configuration not stated),104.1%
19,N#Cc1cc2c(nc1O)CCCCC2,109.4%
20,CC(C)C(NC(=O)c1ccc(Cl)cc1Cl)C(=O)Nc1ccn(C)n1 (configuration not stated),-7.418%
21,CC(C)n1cc(CN(C)C[C@@H]2CCCN3CCCC[C@H]23)cn1,12.76%
22,O=C(CSCC1CC1)N1CCCC(c2nccn2Cc2ccncc2)C1 (configuration not stated),26.77%

# Reference: ChEMBL document CHEMBL3988442, “University of Dundee, Small-Polar-MMV Screening Library” (2021)
